PubChem BioAssay (NCI)
This is part of a sample that, as a whole, favours compounds with a hit. Of some 79,000 tested, about 15% had one in any assay. No stated cut-off is given here; in the data, active means growth inhibition above about 70%; inactive means the rest.

Legend:
[1] = NCI Yeast Anticancer Drug Screen. Data for the rad50 strain (AID 155);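 further: 0% = growth of vehicle-only cultures of the same strain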; details: S. cerevisiae rad50 strain growth inhibition; at 50.0 µM; hits give high values
Procedure, shortened: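 Growth of the mutant yeast was measured after compound exposure and referenced to vehicle-treated cultures.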

[2] = NCI Yeast Anticancer Drug Screen. Data for the mec2-1 strain (AID 157); details: S. cerevisiae mec2-1 strain, at 50.0 µM, hits give high values
Procedure, shortened: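 Mutant yeast (mec2-1) grown with compound; growth inhibition relative to vehicle control reported.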

[3] = NCI Yeast Anticancer Drug Screen. Data for the sgs1 mgt1 strain (AID 161);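 further: 0% = growth of cultures given vehicle only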; details: S. cerevisiae sgs1 mgt1 strain, at 50.0 µM, hits give high values
Procedure, shortened: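 Yeast cells carrying a defined DNA-repair defect were exposed to test compounds. Growth inhibition was measured relative to vehicle-treated controls.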

[4] = NCI Yeast Anticancer Drug Screen. Data for the cln2 rad14 strain (AID 165);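 further: 0% = growth equal to vehicle treated cultures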; details: S. cerevisiae cln2 rad14 strain, at 50.0 µM, hits give high values
Procedure, shortened: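 Readout is yeast growth inhibition versus vehicle-treated controls, using a strain with cln2 and rad14 alterations exposed to compound.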

[5] = NCI Yeast Anticancer Drug Screen. Data for the bub3 strain (AID 167); details: S. cerevisiae bub3 mutant strain, at 50.0 µM, hits give high values
Procedure, shortened: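 Whole-cell yeast assay. The mutant strain was incubated with compounds, and growth inhibition was determined by comparison with vehicle-treated cells.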

[6] = NCI Yeast Anticancer Drug Screen. Data for the mlh1 rad18 strain (AID 175); details: S. cerevisiae mlh1 rad18 strain growth inhibition; at 50.0 µM; hits give high values
Procedure, shortened: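 Genetically defined yeast (DNA repair-deficient) exposed to compounds; growth inhibition determined relative to vehicle.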

Measured: growth inhibition

CNC(=S)NC(C)(C)C
inactive: [1] -14% | [2] -17.3% | [3] -20.6% | [4] -29.2% | [5] -18.8% | [6] -20%

CC1Cc2ccccc2O1 (stereo unspecified)
inactive: [1] 2.7% | [2] 0.35% | [3] -3.7% | [4] -2.35% | [5] 2.9% | [6] 11%

NC(CSC(c1ccccc1)(c1ccccc1)c1ccccc1)C(=O)O (stereo unspecified)
inactive: [1] 1.4% | [2] -18.8% | [3] -28.9% | [4] 20.8% | [5] -8.25% | [6] -42.2%

CCOC(=O)C(CCC(C)C)C(=O)OCC
inactive: [1] -7.55% | [2] 7.85% | [3] -9.65% | [4] -53.4% | [5] 4.6% | [6] 2.6%

CC1C(=O)c2ccccc2CC1C(=O)O (stereo unspecified)
inactive: [1] -1.6% | [2] -15.6% | [3] 7.8% | [4] -22.2% | [5] -5.1% | [6] -21%

CC1(C)N=C(N)N=C(N)N1c1cccc(Br)c1
inactive: [1] -14.3% | [2] -14.4% | [3] -13.1% | [4] 7.15% | [5] -0.95% | [6] 2.3%

O=C(O)c1cc([N+](=O)[O-])ccc1Cl
inactive: [1] 27.9% | [2] 11.2% | [3] 7.15% | [4] 21% | [5] 21.9% | [6] 34.4%

O=[N+]([O-])c1ccccc1S(=O)c1ccccc1[N+](=O)[O-]
inactive: [1] 16.1% | [2] 21.6% | [3] 34.3% | [4] 20.9% | [5] 39.2% | [6] 14.7%

CN(C)c1ccc(CNC(C(=O)c2ccccc2)c2ccccc2)cc1 (stereo unspecified)
inactive: [1] -31% | [2] -5.35% | [3] -15.6% | [4] -17.4% | [5] 8.3% | [6] -20.9%

NC(N)=Nc1cc2ccccc2c2ccccc12
inactive: [1] -1.2% | [2] -7.15% | [3] -7.5% | [4] -14% | [5] -3% | [6] -4.95%

Nc1ccc(N=Nc2ccc(O)cc2)c(N)n1
inactive: [1] -15.7% | [2] -20.1% | [3] -16.7% | [4] 2.85% | [5] 22.7% | [6] -4.7%

Oc1ccccc1-c1nnco1
inactive: [1] -1.9% | [2] -13.8% | [3] 0.35% | [4] 4.35% | [5] -2.15% | [6] -8.7%

O=C(CN1CCNCC1)N1CCOCC1
inactive: [1] -25.6% | [2] -25.1% | [3] -17.8% | [4] -23.9% | [5] -16.7% | [6] -13.8%

c1ccc(CN2COc3c(ccc4c3OCN(Cc3ccccc3)C4)C2)cc1
inactive: [1] 7.4% | [2] 20.8% | [3] 23.1% | [4] -22.7% | [5] 9.7% | [6] 8.3%

CC1OC(Oc2c(-c3ccc(O)c(O)c3)oc3cc(O)cc(O)c3c2=O)C(O)C(O)C1O (stereo unspecified)
inactive: [1] 21.4% | [2] -8.25% | [3] 14.2% | [4] 8.6% | [5] 20.9% | [6] 38.4%

CCOC(=O)c1cc(/C=C/c2cccc(Cl)c2)on1
inactive: [1] 57.2% | [2] 27.6% | [3] 25.9% | [4] 26.1% | [5] 8.1% | [6] 47.4%

O=c1cc(-c2ccccc2)[nH]c2c1CCCC2
inactive: [1] -17.8% | [2] -21.4% | [3] -12.2% | [4] -23.8% | [5] 0.95% | [6] -3.5%

c1cc2cccc3c4cccc5cccc(c(c1)c23)c54
inactive: [1] -18.9% | [2] -22.6% | [3] -17.9% | [4] 10.8% | [5] -4.15% | [6] -15.4%

N#CCCc1ccc(O)cc1
inactive: [1] -25.1% | [2] -44.2% | [3] -34.9% | [4] 1.55% | [5] -17.9% | [6] -19.1%

CC1CC(O)C2C3(C)CCCC2(COC3=O)C12CCC1(CCOC1=O)O2 (stereo unspecified)
inactive: [1] 4.4% | [2] 8.35% | [3] 18.3% | [4] 25.9% | [5] 8.35% | [6] 13.6%

O=C(Cc1nc2ccc([N+](=O)[O-])cc2nc1CC(=O)c1ccccc1)c1ccccc1
inactive: [1] -2.4% | [2] 9.35% | [3] -10.5% | [4] 2.75% | [5] 13.2% | [6] -1.1%

OCCN(CCO)C(=S)S
inactive: [1] 2.15% | [2] -5.75% | [3] 1.1% | [4] -1.8% | [5] 4.95% | [6] -0.85%

COc1cccc(COC(=O)Nc2ccccc2)c1OC
inactive: [1] 29.9% | [2] 21.4% | [3] 29.7% | [4] 21.5% | [5] 42.5% | [6] 0.65%

CCOc1ccc(I)cc1
inactive: [1] 10.9% | [2] 11.8% | [3] -17.5% | [4] 36.8% | [5] -0.75% | [6] -11.7%

COc1ccc(-c2cc(-c3cc(-c4ccc(OC)cc4)nc(N)n3)nc(N)n2)cc1
inactive: [1] -13% | [2] 4.45% | [3] -20.8% | [4] -2.65% | [5] -2.65% | [6] 9.8%

O=[N+]([O-])c1ccc(O)c(S(=O)(=O)O)c1
inactive: [1] 8.55% | [2] -20.6% | [3] 7.65% | [4] 15.7% | [5] -0.45% | [6] 4.1%

CCOC(=O)c1cc(/C=C/c2ccc(Cl)cc2Cl)on1
inactive: [1] -31.4% | [2] -52.7% | [3] -43% | [4] -41.1% | [5] -36.1% | [6] -45.5%

O=[N+]([O-])c1cccc(N=Nc2ccc(O)cc2O)c1
inactive: [1] 30.6% | [2] -5.65% | [3] 65.5% | [4] 15.6% | [5] 4.2% | [6] 20.6%

[O-][N+](=Nc1cccc(Cl)c1)c1cccc(Cl)c1
inactive: [1] 19.7% | [2] -30.9% | [3] 24.9% | [4] 16.1% | [5] 21.2% | [6] 15.1%

NC(=O)NC(=O)c1ccc(Cl)cc1
inactive: [1] 14.8% | [2] -7.05% | [3] 19.2% | [4] 29.1% | [5] -1.05% | [6] 11.3%

COc1cc2nn(-c3ccccc3N)nc2cc1OC
inactive: [1] 19.4% | [2] 36.6% | [3] 48.2% | [4] 14.7% | [5] 52.2% | [6] 29.9%
